The list is not random: actives were taken first. Their share in the collection is about 3.4%.
MITF primary = blocks human microphthalmia-associated transcription factor; O75030; AlphaScreen MITF homodimerization, bead proximity signal; inhibition, % at 2.6 µM; actives 0.91% (n = 650,000); in the data active = inhibition above about 50%;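 note: 0% = vehicle wells with protein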
Target sequence (O75030 whole entry, looked up): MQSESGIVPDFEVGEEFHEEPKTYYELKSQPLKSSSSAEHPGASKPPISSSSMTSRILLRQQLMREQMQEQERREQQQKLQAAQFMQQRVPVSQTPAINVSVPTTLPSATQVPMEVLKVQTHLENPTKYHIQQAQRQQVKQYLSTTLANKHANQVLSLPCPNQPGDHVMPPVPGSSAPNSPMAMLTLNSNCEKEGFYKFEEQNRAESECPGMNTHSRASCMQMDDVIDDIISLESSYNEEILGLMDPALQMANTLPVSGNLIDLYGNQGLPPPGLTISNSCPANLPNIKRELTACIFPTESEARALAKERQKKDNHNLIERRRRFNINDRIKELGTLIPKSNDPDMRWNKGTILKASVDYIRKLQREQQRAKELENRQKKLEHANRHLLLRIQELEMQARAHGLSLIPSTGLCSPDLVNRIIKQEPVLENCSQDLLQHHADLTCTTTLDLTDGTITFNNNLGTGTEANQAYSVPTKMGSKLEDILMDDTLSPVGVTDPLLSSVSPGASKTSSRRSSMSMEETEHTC
TEAD-YAP block = TEAD-YAP interaction inhibition; HEK-TIYL cells, TEAD-Gal4/YAP UAS-luciferase luminescence; actives 1.4% (n = 640,000); inhibition, % at 9.12 µM; in the data active = inhibition above about 32%;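 note: 0% = median of test compound wells and 100% = reference inhibitor wells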
GPR151 ag = activators of human GPR151 | Q8TDV0 | activation, % at 11.2 µM | PathHunter beta-arrestin GPR151 cells, luminescence | AID 1508602 | actives 1% (n = 650,000); in the data active = activation above about 4.9%;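 note: 0% = median of compound wells and 100% = cells with positive control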
FBW7 act = human FBW7 E3 ligase activation, primary screen; AlphaScreen FBW7–phospho-cyclin E peptide binding, activator screen; normalized activity (activation), % at 26.1 µM; actives 0.13% (n = 650,000); in the data active = normalized activity above about 1.9%;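 note: purified mutant Fbw7 with reduced substrate affinity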
* = called active by the depositor.

SMILES | MITF primary | TEAD-YAP block | GPR151 ag | FBW7 act
Cc1[nH]c2c(NS(=O)(=O)c3ccc4oc(=O)ccc4c3)cccc2c1C | 3.0 | -3.8 | 0.1 | -0.2
NNC(=O)C(Cc1ccc(O)cc1)NC(=O)C(CO)NC(=O)OCc1ccccc1 (centres undefined) | 8.7 | 13.1 | -0.7 | 2.1*
COc1cc(SC)ccc1C(=O)NCc1ccco1 | 11.6 | 1.9 | -1.1 | 0.5
CCC(CC)C(=O)N1CCCC(c2nc(-c3cccc(OC)c3)no2)C1 (centres undefined) | -1.0 | 42.2* | -0.5 | -0.2
Cc1ncn(-c2ccc(Nc3nccc(-c4cccc(S(C)(=O)=O)c4)n3)cc2)n1 | -6.3 | 47.2* | -0.4 | 0.0
O=C(Cn1cnc2scc(-c3ccc4ccccc4c3)c2c1=O)NCc1ccccc1 | 5.9 | 36.6* | -0.6 | 0.6
CCN1/C(=C/c2ccc3ccccc3[n+]2CC)Sc2cc(OC)c(OC)cc21 | 42.0 | 91.3* | -0.5 | -0.5
COc1ccccc1OCCOCCN1CC(C)OC(C)C1 (centres undefined) | 26.6 | -6.5 | -0.6 | 1.1
COc1ccc(Cn2c(C)cn3c4c(=O)n(CCc5ccccc5)c(=O)n(C)c4nc23)cc1 | -12.3 | 2.6 | -1.3 | -0.1
Cc1nc(NC(=S)NC(=O)c2ccccc2)sc1C(C)(C)C | -2.6 | 36.6* | -0.2 | -0.2
C/C(=N/NC(=O)c1ccc(O)cc1)c1ccco1 | 0.9 | -1.7 | -1.0 | -0.1
O=C(CCl)Nc1ccc2c(c1)OCCCO2 | 10.3 | 5.1 | -0.4 | 0.2
COc1ccc(OC)c(NC2=C(Cl)C(=O)c3ccccc3C2=O)c1 | 61.8* | 27.2 | 1.7 | -0.5
CCN1CCC(N(Cc2ccco2)C(=O)Nc2cccc(C)c2C)CC1 | 3.3 | 4.1 | 0.6 | 0.5
COc1ccc(CNCc2ccco2)cc1OCc1ccccc1 | 40.7 | -12.3 | -0.7 | -0.1
COc1ccc(O)c(/C=N/NC(=S)Nc2cccnc2)c1 | 91.2* | -11.3 | -1.8 | -0.5
Cc1cnc(Nc2ccc(-n3ccnc3)cc2)nc1NCc1cccc(C(F)(F)F)c1 | -10.2 | 36.7* | 0.1 | 0.1
Cc1ccc(CNCc2ccc(N3CCOCC3)cc2)cc1 | 54.7* | 6.3 | 3.9 | -0.1
CCOC(=O)c1oc2c(O)c(O)ccc2c(=O)c1-c1nncn1-c1ccccc1 | 82.4* | 1.4 | 0.3 | -1.3
COc1cc(C#N)ccc1OCC(=O)Nc1ccc(F)c([N+](=O)[O-])c1 | -0.9 | -3.4 | 1.5 | -0.1
CCOCCOC(=O)c1[nH]c2c(c1C)C(=O)CC(c1cccs1)C2 (centres undefined) | 0.8 | 54.0* | 0.6 | 0.0
CC1Cc2ccccc2N1CC(=O)Nc1sc2c(c1C(N)=O)CCC2 (centres undefined) | 0.5 | 7.1 | 2.0 | 0.0
O=C1C(C=Nc2cccc(C(F)(F)F)c2)=C(O)c2ccccc21 | -10.2 | 70.1* | 0.1 | -0.1
O=C(N/N=C/c1cccc2cccnc12)c1ccc(Cl)cc1 | 37.0 | 24.8 | -1.3 | 0.1
c1ccc(-n2ncc3c(NCCCn4ccnc4)ncnc32)cc1 | 12.3 | -53.0 | -0.2 | -0.1
SMILES | MITF primary | TEAD-YAP block | GPR151 ag | FBW7 act
COCCn1c(Cc2ccccc2)nnc1SCC(=O)NC(C)(C)C | -13.1 | 58.9* | 0.0 | 0.0
CSc1sccc1/C=N/Nc1ccc([N+](=O)[O-])cc1 | 11.3 | -19.0 | -1.2 | 2.1*
COc1ccc(-c2nnc(Nc3ccc4c(c3)ncn4-c3ccc(OC)cc3)c3ccccc23)cc1 | 8.2 | 12.4 | -1.0 | 0.8
COc1ccccc1-n1c(C)nc2cc(C(=O)NCC(OC)OC)ccc21 | -1.4 | 3.4 | 0.8 | -0.2
COc1cc(OC)c(OC)cc1/C=N/NC(=O)C(N)=O | -0.7 | 10.0 | 0.4 | -0.2
COc1ccc(C2CC(=O)C3=C(C2)NC(C)=C(C(=O)OC2CCCCC2)C3c2cccc([N+](=O)[O-])c2)cc1OC (centres undefined) | 11.2 | 34.9* | -0.6 | 0.1
NC(=O)Nc1ccc(C(=O)OCC(=O)NC2CCCCC2)cc1 | 6.1 | 33.6* | -0.7 | 0.4
CN(C)/N=C/C=C1\CC/C(=C\c2ccco2)C1=O | 54.8* | -41.6 | 1.2 | -0.1
CCN(CC)C(=O)CSc1nc2c(sc(=S)n2-c2ccc(C)c(C)c2)c(=O)n1-c1ccc(C)cc1 | -10.7 | -1.4 | 0.4 | -0.2
COc1cc(OC)nc(CSc2ccc(NC(=O)CCl)cc2)n1 | 8.1 | 36.4* | -1.3 | -0.1
Cc1ccccc1CNc1ccc(NC(=O)C(C)C)cc1 | 9.3 | -14.4 | -1.2 | 0.5
CCN(CC)c1ccc(/C=N/NC(=O)c2ccc(F)cc2)c(O)c1 | -5.3 | 72.6* | -0.7 | 0.0
Cc1cccc(-n2ncc3c(Nc4ccc(C)cc4C)ncnc32)c1 | 8.2 | -26.6 | 0.1 | 0.0
Cc1cc(NC(=O)/C=C/c2ccccc2)ccc1O | -11.9 | 73.0* | -1.5 | -0.2
O=C(Nc1ncn[nH]1)c1ccc(Oc2ccccc2)cc1 | 4.2 | -5.0 | -1.3 | -0.1
COc1ccc(CN2CCCC(O)C2)cc1Br (centres undefined) | 17.5 | 0.4 | 0.6 | 0.5
COc1cc(C(Nc2cccc(C)n2)c2ccc3ccc(C)nc3c2O)cc(OC)c1O (centres undefined) | 3.5 | 33.0* | 2.2 | -0.3
Cc1cc(C)c2nc3nc(C)c(C)cc3c(N)c2c1 | 15.7 | 80.5* | -1.8 | -0.2
Cc1cc2nc(N3CCCN(Cc4c(C)nc5sccn45)CC3)nc(C)c2cc1C | 4.0 | 32.4* | 2.0 | -0.2
O=C(Cc1c(F)cccc1Cl)Nc1cc(C(=O)N2CCN(c3ccccc3Cl)CC2)ccc1N1CC2CC(C1)c1cccc(=O)n1C2 (centres undefined) | 3.1 | 1.9 | 1.2 | -0.1
O=C(N/N=C/c1ccc(O)c(O)c1)N/N=C/c1ccc(O)c(O)c1 | 95.1* | -3.0 | -0.1 | -0.1
COc1ccc(-c2cccc3cnc(Nc4ccc(-n5cnc(N6CCOCC6)n5)cc4)nc23)cc1F | -9.9 | 1.4 | -0.1 | 0.8
CC(=O)c1cccc(NC(=O)N2CCC3(CC2)OCCO3)c1 | -1.8 | 0.4 | 0.0 | 0.0
COc1ccc(C(=O)Nc2nc(-c3ccc(C(C)C)cc3)cs2)cc1 | 6.9 | -2.1 | -0.3 | 0.0
CCc1ccc(-c2cn3ccccc3n2)cc1 | 2.3 | 69.5* | -6.2 | 0.1
SMILES | MITF primary | TEAD-YAP block | GPR151 ag | FBW7 act
COc1cc(OC)c(OC)cc1CNC1CCCc2ccccc21 (centres undefined) | 43.8 | 4.2 | 0.7 | 0.0
CC1CCN(C(=O)Cn2c(SCC(=O)N3CCc4ccccc43)nc3ccccc32)CC1 | 5.3 | 2.2 | 1.7 | -0.1
O=C(Nc1ccc(F)cc1)Nc1cccc(C(=O)NCc2ccccc2)c1 | 22.2 | 7.9 | -0.5 | 0.1
CCCC(=O)NC(c1ccc(Cl)cc1)c1ccc2cccnc2c1O (centres undefined) | 25.1 | 88.4* | -0.7 | -1.4
COc1cc(OC)c(OC)cc1CN1CCCN(C)CC1 | 37.1 | 3.0 | -0.3 | 0.2
N#C/C(=C\c1ccsc1)C(=O)Nc1cc(Cl)ccc1Cl | 6.5 | -5.2 | 0.4 | 0.0
COC(=O)c1ccc(Nc2nccc(-c3ccccc3)n2)cc1 | 5.9 | -21.9 | -2.1 | -0.1
CCOC(=O)c1c(NC(=O)CC)sc2c1CCC/C2=N/OC(C)=O | 1.3 | -3.4 | -0.1 | 0.0
O=C(/C=C/c1ccco1)NC(=S)Nc1ccc([N+](=O)[O-])cc1 | 3.5 | 11.1 | -0.2 | 0.1
CC(C)(C)c1ccccc1OCC(=O)NN | -4.7 | 35.9* | 0.3 | -0.2

High-throughput results as filed in PubChem BioAssay.
